Cycloheximide cs: counter-screen hit for Shiga toxin inhibitors, cycloheximide; max response, %; 300,000 tested, 12% active; cell reporter, cycloheximide protein synthesis inhibition counterscreen; in the data active = max response mostly above about 13%, no sharp cut-off; inactive = mostly below about 14%; also: read at 38.3 µM for the half of the compounds with a filed dose; 0% is about no effect
LmPK inh: blocks Leishmania mexicana pyruvate kinase activity; Q27686; purified LmPK, Kinase-Glo ATP luminescence, 1 h; Potency, µM (titrated, usually from 57.5 µM), for the others: top-dose activity change, negative = inhibition, usual class: inhibitors; 290,000 tested, 0.37% active; AID 1721; also: potency is read from the fitted curve at half-maximal effect; % is scaled to controls: 0 for no effect and ±100 for the full control effect
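Pyruvate kinase activity monitored as ATP production (luciferase luminescence). Conditions: 0.1 nM enzyme, 0.5 mM PEP, 0.1 mM ADP, 1 h, RT; normalized against uninhibited and no-enzyme wells.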
Sm TGR inh: inhibitors of Schistosoma mansoni thioredoxin glutathione reductase; purified TGR, DTNB reduction, TNB absorbance 405 nm; 360,000 tested, 3% active; Q962Y6; Potency, µM (top dose mostly 114 µM), for inactives: at the highest dose activity change, negative = inhibition, actives largely listed as inhibitors; also: potency is read from the fitted curve at half-maximal effect; % is scaled to controls: 0 for no effect and ±100 for the full control effect; nearly all actives have a fitted effect of over 60% in size
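Kinetic colorimetric format: TGR-catalysed, NADPH-driven DTNB reduction monitored via TNB absorbance. Enzyme dispensed at 20 nM; compound exposure 15 min at room temperature before reaction start.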
Giardia FBPA inh: Giardia lamblia aldolase inhibition; purified Giardia FBPA; Potency, µM (doses to about 59.6 µM), without a hit: at the highest dose activity, negative = inhibition, hits mostly inhibitors; AID 2451; 290,000 tested, 0.71% active; A8B2U2; also: potency is read from the fitted curve at half-maximal effect; % is scaled to controls: 0 for no effect and ±100 for the full control effect; nearly all actives have a fitted effect of over 55% in size
Target sequence (A8B2U2 whole entry, looked up): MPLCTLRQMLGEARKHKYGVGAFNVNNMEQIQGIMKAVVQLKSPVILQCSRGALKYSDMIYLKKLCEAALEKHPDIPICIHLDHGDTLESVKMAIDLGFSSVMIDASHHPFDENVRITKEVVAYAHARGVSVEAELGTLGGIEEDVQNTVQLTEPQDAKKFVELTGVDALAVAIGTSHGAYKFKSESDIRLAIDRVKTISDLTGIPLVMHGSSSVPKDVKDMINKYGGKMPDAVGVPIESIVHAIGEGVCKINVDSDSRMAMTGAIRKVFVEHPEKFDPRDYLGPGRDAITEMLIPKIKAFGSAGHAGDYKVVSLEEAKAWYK
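40 nM FBPA preincubated 10 min at RT with compound (up to 57.5 uM final), then substrate plus GAPDH/TPI/NAD/arsenate coupling and diaphorase/resazurin added. Fluorescence read after 20 min at RT, 525/598 nm.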
TbPYK inhibitor: T. brucei pyruvate kinase inhibition; Q57TT1; TbPYK enzyme, Kinase-Glo Plus ATP luminescence, 45 min; Potency, µM (titrated, usually from 76.8 µM), for inactives: top-dose activity, negative = inhibition, actives largely listed as inhibitors; 410,000 tested, 0.12% active; AID 624173; also: potency is read from the fitted curve at half-maximal effect; % is scaled to controls: 0 for no effect and ±100 for the full control effect; nearly all actives have a fitted effect of over 50% in size
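Luminescent Kinase-Glo Plus end-point after 45 min room-temperature reaction of T. brucei pyruvate kinase started with 130 uM ADP (final). Buffer TEA 50 mM pH 7.2 with KCl, MgCl2, BSA, Tween-20; titration-based qHTS with fitted concentration-effect curves.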
Shiga toxin inh: Shiga toxin inhibition. AID 2315. inhibition, % at 38.7 µM. Vero cells, Shiga toxin protein synthesis inhibition reporter. 290,000 tested, 9.2% active; in the data active = inhibition mostly above about 28%, no sharp cut-off; inactive = mostly below about 43%; also: 0% is about no effect
An asterisk follows results filed as active; [ ] = another dose, or the depositor's remark. The full list was thinned out, with hits kept by preference. Unless noted, calls follow the shape of the dose curve; as a rule, active = well fitted curve in the direction sought with a large enough effect; inconclusive = small, poorly fitted or top-dose-only effect, or another doubt; inactive = no such curve, though single readings can be large; an effect the other way counts as inactive or inconclusive.

Results for COC(=O)C1=C(C)N(Cc2ccccc2)[C@]23O[C@](C(=O)OC)(C(=O)N2C1c1ccccc1)C1CCCC(=O)C13 (some centres not stated) ?
Giardia FBPA inh: -0.2%[12.9 µM]

How did Cc1cc(C(=O)NNc2ccc(Cl)cc2)no1 do in these assays?
Cycloheximide cs: 7.1; LmPK inh: 3.1%; Sm TGR inh: -10.7%; Giardia FBPA inh: -14.2%; TbPYK inhibitor: -3.3%; Shiga toxin inh: 32.5

Results for COc1ccc(NC(=O)c2cccc(OC(F)F)c2)cc1Cl ?
Cycloheximide cs: 39.3*; LmPK inh: -5.2%; Sm TGR inh: -14.7%; Giardia FBPA inh: -16.9%; TbPYK inhibitor: -12.8%; Shiga toxin inh: 130.9*

How did CCOC(=O)COc1c(-c2ccc(OC)cc2)oc2ccccc2c1=O do in these assays?
Cycloheximide cs: -2.5; LmPK inh: 2.9%; Sm TGR inh: 3.2%; Giardia FBPA inh: 1.0%; TbPYK inhibitor: 4.0%; Shiga toxin inh: 8.0

What do the screens show for `COCCCNC(=O)c1cnc2sc(N3CCCCCC3)nn2c1=O`?
Sm TGR inh: 41.6%; TbPYK inhibitor: 1.5%

Results for Cc1ccc(/C=C/C(=O)c2ccccc(=O)c2O)c(C)c1 ?
Cycloheximide cs: 19.7; LmPK inh: -1.8%; Sm TGR inh: 14.1µM*; Giardia FBPA inh: inconclusive; TbPYK inhibitor: 4.0%; Shiga toxin inh: 30.5*

Results for Cc1cc(Nc2cc(F)ccc2C)nc(-n2nc(C)cc2C)n1 ?
Sm TGR inh: -1.2%; TbPYK inhibitor: -4.4%

What do the screens show for `CC(C)c1ccc(NC(=O)[C@@H]2CCC(=O)N2C2OC(=O)c3ccccc32)cc1` (some centres not stated)?
Cycloheximide cs: 28.1*; LmPK inh: -14.2%; Sm TGR inh: 1.0%; Giardia FBPA inh: -0.1%; TbPYK inhibitor: -15.0%; Shiga toxin inh: 38.2

Results for C/C(=N/NC(=O)c1ccoc1C)c1cccc(NC(=O)C2CC2)c1 ?
Cycloheximide cs: 63.4*; LmPK inh: 0.2%; Sm TGR inh: -3.1%; Giardia FBPA inh: 3.8%; TbPYK inhibitor: 9.8%; Shiga toxin inh: 73.2*

What do the screens show for `O=Nc1[nH]c(=O)c(/C=C(\O)c2ccccc2)nc1NO`?
Cycloheximide cs: 58.8*; LmPK inh: -2.3%; Sm TGR inh: 3.5%; Giardia FBPA inh: inconclusive; TbPYK inhibitor: -5.2%; Shiga toxin inh: 61.6*

Results for CCc1cc(C(=O)Cc2ccc(F)cc2)c(O)cc1O ?
Cycloheximide cs: -5.3; LmPK inh: 6.4%; Sm TGR inh: -2.2%; Giardia FBPA inh: 0.1%; TbPYK inhibitor: -1.2%; Shiga toxin inh: -7.7

How did CCN(CC)Cc1c(NC(=O)c2ccc(OC)cc2)sc2c1CCCC2 do in these assays?
Sm TGR inh: -13.1%; TbPYK inhibitor: 0.5%

Results for CS(=O)(=O)Oc1ccc2c(c1)O/C(=C\C=C\c1ccccc1)C2=O ?
Cycloheximide cs: 14.6*; LmPK inh: 1.7%; Sm TGR inh: inconclusive; Giardia FBPA inh: -7.2%; TbPYK inhibitor: 0.9%; Shiga toxin inh: 36.1*

What do the screens show for `CCN(CC)c1ccc(/C=C/c2ccc3ccc(OC)cc3[n+]2CC)cc1`?
Cycloheximide cs: 6.4; LmPK inh: -25.2%; Sm TGR inh: 0.1%; Giardia FBPA inh: 6.5%; TbPYK inhibitor: -28.7%; Shiga toxin inh: -4.7

What do the screens show for `CC(=O)Nc1ccc2c(c1)nc1n2CCN(C2CCCCC2)C1`?
Cycloheximide cs: 28.6*; LmPK inh: 0.4%; Giardia FBPA inh: -27.5%; TbPYK inhibitor: 1.6%; Shiga toxin inh: 47.4

What do the screens show for `CC(C)NCC(O)COCCOc1ccc(Br)cc1` (configuration not stated)?
Cycloheximide cs: -2.1; LmPK inh: -0.8%; Sm TGR inh: -2.8%; Giardia FBPA inh: 0.4%; TbPYK inhibitor: -2.3%; Shiga toxin inh: -3.3

Results for CC1CC(C)CN(c2ncnc3c2cnn3-c2ccc(Cl)cc2)C1 (configuration not stated) ?
Cycloheximide cs: 59.3*; LmPK inh: 1.4%; Sm TGR inh: 15.3%; Giardia FBPA inh: -1.6%; TbPYK inhibitor: 3.5%; Shiga toxin inh: 105.3*

What do the screens show for `CC(=O)Nc1ccccc1C(=O)OCc1ccc(F)cc1`?
Cycloheximide cs: 32.0*; LmPK inh: -0.7%; Sm TGR inh: 16.6%; Giardia FBPA inh: -0.3%; TbPYK inhibitor: -0.5%; Shiga toxin inh: 37.3

What do the screens show for `CCS(=O)(=O)c1ncc(Cl)c(C(=O)NCc2ccccc2)n1`?
Sm TGR inh: 31.6µM*; TbPYK inhibitor: 1.9%

What do the screens show for `O=C(CNC(=O)c1ccco1)Nc1ccc(Cl)cc1`?
Cycloheximide cs: 26.9*; LmPK inh: 2.3%; Sm TGR inh: -4.1%; Giardia FBPA inh: 0.8%; TbPYK inhibitor: -7.9%; Shiga toxin inh: 33.8*

Results for CCc1nc2c(OCc3ccc(OC)cc3)cccn2c1N(C)C(=O)C(C)C ?
TbPYK inhibitor: 1.0%

Results for O=C(C1=C[C@@H]2[C@H]3C(=O)N(c4ccccc4)C(=O)[C@H]3[C@@H](C(=O)c3ccc(Cl)cc3)N2C=C1)c1ccccc1 ?
Cycloheximide cs: 9.6; LmPK inh: 0.3%; Sm TGR inh: 14.1µM*; Giardia FBPA inh: inconclusive; Shiga toxin inh: -26.1

How did NS(=O)(=O)c1cc(Br)c2c(c1)S(=O)(=O)NCN2 do in these assays?
TbPYK inhibitor: -14.6%

How did N#C/C(=C\c1cccn1S(=O)(=O)c1cccc(C#N)c1)S(=O)(=O)c1ccc(F)cc1 do in these assays?
TbPYK inhibitor: 0.2%

What do the screens show for `O=C(Cc1ccccc1F)NNC(=O)c1cccs1`?
TbPYK inhibitor: -1.1%

How did O=C(Nc1ccc(-c2noc(-c3ccccc3F)n2)cc1)c1cccs1 do in these assays?
Cycloheximide cs: 45.9*; LmPK inh: -6.5%; Sm TGR inh: -2.1%; Giardia FBPA inh: 4.8%; TbPYK inhibitor: -10.9%; Shiga toxin inh: 71.3*

What do the screens show for `COc1ccc(NC(=O)c2c(NCc3cccs3)sc3c2CCCC3)cc1`?
Sm TGR inh: 31.6µM*; TbPYK inhibitor: inconclusive

How did COc1cc(-c2c(C#N)c(N)nc3c2CCCC3)ccc1O do in these assays?
Cycloheximide cs: -2.5; LmPK inh: -1.2%; Sm TGR inh: 20µM*; Giardia FBPA inh: -4.6%; TbPYK inhibitor: inconclusive; Shiga toxin inh: -5.8
